Only some compounds are listed: those with a hit (about 2.4% of all), similar ones and a draw of the others.
ASK1 inh – human ASK1 kinase inhibition, primary screen; Q99683; AlphaScreen MKK6 phosphorylation by ASK1, luminescence; inhibition, % at 7.44 µM; 22,000 tested, 0.99% active; AID 1159602; in the data active = inhibition above about 35%
ULK1 primary – blocks human autophagy kinase ULK1. O75385. AlphaScreen Atg13 phosphorylation by ULK1, luminescence. inhibition, % at 5.96 µM. 30,000 tested, 1.9% active. AID 1259251; in the data active = inhibition above about 43%
Of the large screens only hits and unclear results are named; the others gave an inactive call.

CC(C)n1cnc2c(Nc3ccc(N4CCOCC4)cc3)nc(Nc3ccccn3)nc21	ULK1 primary 69
Nc1nc(NCCO)cc(Nc2cnccn2)n1	none
CCCNc1ncnc2nc(-c3c(C)nn(C)c3C)[nH]c12	none
NC(=O)c1cnc(Nc2ccnc(Nc3ccc(N4CCOCC4)cc3)c2)s1	none
CN1CCN(C(=O)c2ccc(-c3cc(C(=O)NC4CC4)ccn3)cc2)CC1	none
CNC(=O)c1ccccc1Nc1cc(Nc2ccc(N3CCC(N(C)C)C3)cc2OC)ncc1C#N (centres undefined)	ULK1 primary 91
CN(C)CCOc1cc(-c2ccncc2)ccc1NC(=O)[C@H]1Cc2ccccc2CN1	none
COc1cc(Nc2nc(N3CCOCC3)nc3c2ncn3-c2ccsc2)cc(OC)c1OC	none
O=C1C(=O)c2ncccc2-c2cccnc21	none (no result: ASK1 inh)
CNC(=O)c1ccccc1Nc1cc(Nc2ncccn2)ncc1C(F)(F)F	none
C[C@H]1c2cccc(O)c2C(O)=C2C(=O)[C@]3(O)C(O)=C(C(N)=O)C(=O)[C@@H](N(C)C)[C@@H]3[C@@H](O)[C@@H]21	ULK1 primary 52 (no result: ASK1 inh)
NC(=O)c1ccccc1Nc1cc(NC(=O)Cc2ccc(F)cc2)ncc1F	none
O=C1CCCN1CCCNc1ccnc(-c2ccccc2)n1	none
O=C(Nc1ccc2[nH]ncc2c1)[C@H]1CCCN1	ULK1 primary 45
Cc1cc(NCCCN2CCCC2=O)nc(-c2csc3ccccc23)n1	none
COc1ccc(N2CCn3c(SCCc4ccccc4)nnc32)cc1	none (no result: ASK1 inh)
CNC(=O)c1ccccc1Nc1cc(NCc2ccccc2)ncc1C(F)(F)F	ULK1 primary 55
COc1cc(N2CCOCC2)ccc1Nc1cc(Nc2cccc3c2C(=O)N(C)C3)c(C(F)(F)F)cn1	none
Cc1ccc(-c2ncn(-c3ccc(Nc4nccc(-c5ccc(NS(C)(=O)=O)cc5)n4)cc3)n2)cn1	none
O=C(NC1CC1)c1ccc(-c2nc3ncnc(NCCc4ccc(O)cc4)c3[nH]2)cc1	none
N#Cc1cc(-c2ccnc(Nc3ccc(-n4cnc(C(F)(F)F)n4)cc3)n2)ccc1N1CCC(O)CC1	none
c1ccc(Nc2nc(N3CCN(c4ccccn4)CC3)nc3c2ncn3C2CCCCC2)cc1	none
CN1CCN(c2ccc(-c3ncc(C(=O)NC4CCN(Cc5ccccc5)CC4)s3)cc2)CC1	none
CNC(=O)c1ccccc1Nc1cc(Nc2ccc(C(=O)N(C)C)cn2)ncc1C(F)(F)F	ULK1 primary 89
CC(=O)Nc1ccc(Nc2nc(Nc3ccncn3)nc3c2ncn3-c2ccccc2)cc1	none
CC(C)N(CCNc1ncnc2nc(-c3ccccc3)[nH]c12)C(C)C	none
O=C(NCc1ccccc1)c1ccc2cncc(-c3ccccc3)c2n1	ULK1 primary 74 (no result: ASK1 inh)
Cc1[nH]cnc1CN1CCc2c(c3ccccc3n2C)C1=O	ULK1 primary 78.4 (no result: ASK1 inh)
CC(C)n1cnc2c(Nc3ccc(N4CCOCC4)cc3)nc(NCc3cccnc3)nc21	ULK1 primary 46.9
CC(=O)Nc1ccc(Nc2nc(NCc3cccnc3)nc3c2ncn3-c2ccsc2)cc1	ULK1 primary 55.4
Cc1cc(NC(=O)C2CC2)n(-c2nc3c(c(=O)[nH]2)CCC3)n1	none (no result: ASK1 inh)
C=C1/C(=C\C=C2/CCCC3(C)[C@@H]([C@H](C)/C=C/[C@@H](O)C4CC4)CC[C@@H]23)C[C@@H](O)C[C@@H]1O (some centres undefined)	none (no result: ASK1 inh)
c1cnc(Nc2nc(Nc3ccc4c(c3)OCO4)c3ncn(C4CCCCC4)c3n2)cn1	none
CNC(=O)c1ccccc1Nc1cc(NC(=O)Cc2ccccc2F)ncc1C(F)(F)F	ULK1 primary 53
CCCNc1ccnc(N2CCc3ccccc3C2)n1	none
N[C@H]1CCC[C@H](C(=O)Nc2cccc3c(=O)[nH]cnc23)C1	ULK1 primary 53.1
CCCOC(=O)C1=C(C)NC2=C(C(=O)CCC2)C1c1cc(Cl)c(O)c(OC)c1 (centres undefined)	none (no result: ASK1 inh)
COc1cc(Nc2nc(-c3ccc(N4CCOCC4)nc3)nc3nc[nH]c23)cc(OC)c1OC	none
CCc1nnc(N/N=C/c2ccccc2Cl)n1N	ULK1 primary 48 (no result: ASK1 inh)
NC(=O)c1ccccc1Nc1nc(Nc2ccc(N3CCOCC3)c(F)c2F)ncc1Cl	none
Cc1nn(C)c(C)c1-c1nc(C(=O)NCCOc2ccccc2)cs1	none
Cc1cc(NCCN2CCOCC2)nc(N2CCOCC2)n1	none
CS(=O)(=O)Nc1ccc(-c2ccnc(Nc3ccc(-n4cncn4)cc3)n2)cc1	ULK1 primary 67
COc1cc(Nc2nc(NCCOc3ccccc3)c3[nH]cnc3n2)cc(OC)c1OC	ULK1 primary 78
CN1CCN(CCNC(=O)c2ccnc(-n3ncc4cc(Nc5cccc(Cl)c5)ccc43)c2)CC1	none
O=C(NCCN1CCCCC1)c1cccc(CN(C(=O)c2nc3ccc(-c4cn[nH]c4)cc3s2)C2CC2)c1	none
COc1cc(Nc2nc(Nc3ccncn3)ncc2C)cc(OC)c1OC	none
O=C(O)C(=O)c1ccccc1C(=O)C(Cl)c1ccccc1 (centres undefined)	none (no result: ASK1 inh)
Cc1cnc(NCCCN2CCCC2=O)nc1Nc1ccc(N2CCOCC2)cc1	ULK1 primary 46
CC(C)n1c(Nc2ccccc2)nc2c(NCCO)ncnc21	none
Cc1ccc(-c2cccc3cnc(Nc4ccc(C(=O)N5CCOCC5)cc4)nc23)cn1	ULK1 primary 58.0
CC(C)N(CCNc1nc(Nc2cnccn2)nc2c1ncn2-c1ccccc1)C(C)C	none
Cc1c[nH]c(=O)c2cccc(NC3CCN(C(=O)C(N)c4ccc(Br)cc4)CC3)c12 (centres undefined)	none
O=C(NC1CCN(Cc2ccccc2)CC1)c1ccnc(NCCN2CCOCC2)c1	none
O=C1c2ccccc2-c2n[nH]c3cccc1c23	ULK1 primary 76
CNC(=O)c1ccccc1Nc1cc(Nc2ccc(N3CCN(C)CC3)cc2OC)ncc1C(F)(F)F	ULK1 primary 91
Cc1ncn(-c2ccc(Nc3ncc4cccc(-c5ccncc5F)c4n3)cc2)n1	ULK1 primary 51
O=C(Nc1ccccc1)c1ccc(-c2csc3ccccc23)s1	none
CC(=O)N1CCC(Nc2ncc3cccc(-c4ccc(C)nc4)c3n2)CC1	none
O=C(NC1CC1)c1cnc(Nc2ncccn2)s1	ULK1 primary 44
COc1ccc(CCNc2cc(C)nc(N3CCN(Cc4ccc5c(c4)OCO5)CC3)n2)cc1	none
CCN(CC)C(=O)C1CCCN(c2nc(Nc3ccc(N4CCOCC4)cc3)c3ncn(-c4ccsc4)c3n2)C1 (centres undefined)	none
COc1cc(Nc2ncc(C)c(Nc3cc(OC)c(OC)c(OC)c3)n2)cc(OC)c1OC	none
N[C@H]1CCC[C@@H](C(=O)Nc2ccc3cnccc3c2)C1	ULK1 primary 66
Cc1cnc(NCCCN2CCCC2=O)nc1NCCCN1CCCC1=O	none
O=C(SCc1ccccc1)c1ccccc1	none (no result: ASK1 inh)
Nc1cccc(-c2ccc(C(=O)NCCc3ccc(O)cc3)s2)c1	ULK1 primary 43
COc1ccc(-c2nc3c(Nc4ccc(Oc5ccccc5)cc4)ncnc3n2C(C)C)cc1	none
O=C(NC1CC1)c1ccc(-c2ccc(C(=O)NCc3ccccc3)s2)cc1	none
COc1ccc(CCNc2nc(-c3ccc(C(=O)N4CCN(C)CC4)cc3)nc3c2ncn3CCN2CCCC2=O)cc1	none
COc1cc(Nc2nc(NCCc3ccc(O)cc3)c3[nH]cnc3n2)cc(OC)c1OC	ULK1 primary 75
FC(F)(F)c1ccc(Cn2cnc3c(Nc4ccc(N5CCOCC5)cc4)nc(Nc4ccccc4)nc32)cc1	none
CC(=O)Nc1ccc(Nc2cc(-c3cccc(C(C)=O)c3)ncn2)cc1	none
O=C(NCCCN1CCCC1=O)c1ccc2nc(NCc3ccc4c(c3)OCO4)sc2c1	none
CCCNc1nc(Nc2ccncn2)nc2c1ncn2CCN1CCCC1=O	none
NC(=O)c1ccc(-c2nc(Nc3ccc(N4CCOCC4)cc3)c3ncn(CCN4CCCC4=O)c3n2)cc1	none
COc1cc(Nc2ccnc(-c3ccc(C(=O)NC4CC4)cc3)n2)cc(OC)c1OC	ULK1 primary 45
CCNc1ccc(N2CCC(C(=O)Nc3ccc4c(c3)OCO4)CC2)nn1	none
O=C1CCCN1CCCNc1nc(Nc2ccccc2)c2[nH]cnc2n1	none

Compound activity (PubChem BioAssay)
